Measured values from PubChem BioAssay (NCATS).
Records with an inconclusive call do not appear. Activity calls are given as the source filed them. The call rests on the fitted dose curve; in most records, active means well fitted curve in the direction sought with a large enough effect; inconclusive means small, poorly fitted or top-dose-only effect, or another doubt; inactive means no such curve, though single readings can be large; an effect the other way counts as inactive or inconclusive.

Assays:
[1] = Quantitative High-Throughput drug screen in 47 multiple myeloma cell lines against the NCATS MIPE library collection: FR4_PLB cell viability assay (AID 1918924; further: nearly all actives have a fitted effect of over 35% in size)
Outline: (§1)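 Primary qHTS used for cherry-picking: cells at 500/well, library compounds for 48 h (37C, 5% CO2), luminescent ATP assay.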

[2] = Quantitative High-Throughput drug screen in 47 multiple myeloma cell lines against the NCATS MIPE library collection: Delta47_JCRB cell viability assay (AID 1918925; further: nearly all actives have a fitted effect of over 45% in size)
Outline: as §1

[3] = Quantitative High-Throughput drug screen in 47 multiple myeloma cell lines against the NCATS MIPE library collection: EJM_DSMZ cell viability assay (AID 1918926; further: nearly all actives have a fitted effect of over 30% in size)
Outline: as §1

[4] = Quantitative High-Throughput drug screen in 47 multiple myeloma cell lines against the NCATS MIPE library collection: AMO1_DSMZ cell viability assay (AID 1918927; further: nearly all actives have a fitted effect of over 30% in size)
Outline: as §1

[5] = Quantitative High-Throughput drug screen in 47 multiple myeloma cell lines against the NCATS MIPE library collection: ARP1_JJKsccF8 cell viability assay (AID 1918928; further: nearly all actives have a fitted effect of over 40% in size)
Outline: (§2)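 Myeloma cells, 500 per well, were exposed to MIPE 4.0 drugs by pin transfer for 48 h at 37 °C, 5% CO2. Viability was read as ATP luminescence with CellTiter-Glo, normalised to DMSO-only (100%) and medium-only (0%) wells.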

[6] = Quantitative High-Throughput drug screen in 47 multiple myeloma cell lines against the NCATS MIPE library collection: ARD_JJKsccE7 cell viability assay (AID 1918929)
Outline: as §1

[7] = Quantitative High-Throughput drug screen in 47 multiple myeloma cell lines against the NCATS MIPE library collection: Karpas620_DSMZ cell viability assay (AID 1918959); further: nearly all actives have a fitted effect of over 30% in size
Outline: as §1

[8] = Quantitative High-Throughput drug screen in 47 multiple myeloma cell lines against the NCATS MIPE library collection: KMM1_JCRB cell viability assay (AID 1918960); further: nearly all actives have a fitted effect of over 30% in size
Outline: as §2

[9] = Quantitative High-Throughput drug screen in 47 multiple myeloma cell lines against the NCATS MIPE library collection: KHM11_PLB cell viability assay (AID 1918962); further: nearly all actives have a fitted effect of over 35% in size
Outline: as §1

[10] = Quantitative High-Throughput drug screen in 47 multiple myeloma cell lines against the NCATS MIPE library collection: JIM3_ECACC cell viability assay (AID 1918963; further: nearly all actives have a fitted effect of over 35% in size)
Outline: as §1

[11] = Quantitative High-Throughput drug screen in 47 multiple myeloma cell lines against the NCATS MIPE library collection: JIM1_ECACC cell viability assay (AID 1918964)
Outline: as §1

[12] = Quantitative High-Throughput drug screen in 47 multiple myeloma cell lines against the NCATS MIPE library collection: INA6_PLB cell viability assay (AID 1918965; further: nearly all actives have a fitted effect of over 55% in size)
Outline: (§3)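 We plated 500 myeloma cells per well, pinned in MIPE 4.0 compounds, and incubated for 48 hours at 37C. ATP was then quantified with CellTiter-Glo, with DMSO and media-only wells defining 100% and 0%.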

[13] = Quantitative High-Throughput drug screen in 47 multiple myeloma cell lines against the NCATS MIPE library collection: H1112_PLB cell viability assay (AID 1918967; further: nearly all actives have a fitted effect of over 30% in size)
Outline: as §1

[14] = Quantitative High-Throughput drug screen in 47 multiple myeloma cell lines against the NCATS MIPE library collection: Karpas25_ECACC cell viability assay (AID 1918968; further: nearly all actives have a fitted effect of over 35% in size)
Outline: as §1

[15] = Quantitative High-Throughput drug screen in 47 multiple myeloma cell lines against the NCATS MIPE library collection: KMS27_JCRB cell viability assay (AID 1918970); further: nearly all actives have a fitted effect of over 30% in size
Outline: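 ATP-based viability (CellTiter-Glo luminescence) is measured in cells treated 48 h with approved and investigational drugs at 37 °C. Controls are DMSO-only wells for full viability and media-only wells for none.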

[16] = Quantitative High-Throughput drug screen in 47 multiple myeloma cell lines against the NCATS MIPE library collection: KMS12BM_JCRB cell viability assay (AID 1918971); further: nearly all actives have a fitted effect of over 35% in size
Outline: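 Myeloma cells (500 per well) were exposed to MIPE 4.0 compounds by pin transfer and incubated 48 hours at 37C, 5% CO2. Viability was read as ATP by CellTiter-Glo luminescence, normalised to DMSO (100%) and media-only (0%) wells.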

[17] = Quantitative High-Throughput drug screen in 47 multiple myeloma cell lines against the NCATS MIPE library collection: KMS12PE_JCRB cell viability assay (AID 1918972); further: nearly all actives have a fitted effect of over 30% in size
Outline: as §3

[18] = Quantitative High-Throughput drug screen in 47 multiple myeloma cell lines against the NCATS MIPE library collection: JJN3_DSMZ cell viability assay (AID 1918966; further: nearly all actives have a fitted effect of over 50% in size)
Outline: as §1

[19] = Quantitative High-Throughput drug screen in 47 multiple myeloma cell lines against the NCATS MIPE library collection: Karpas417_ECACC cell viability assay (AID 1918961); settings: Karpas417 myeloma viability, CellTiter-Glo ATP luminescence, 48 h; viability (% of DMSO): at 45.8 µM (top of the series)
Outline: as §3
Potency means the concentration at half of the fitted maximal effect.

Compound | Potency [1] | Potency [2] | Potency [3] | Potency [4] | Potency [5] | Potency [6] | Potency [7] | Potency [8] | Potency [9] | Potency [10] | Potency [11] | Potency [12] | Potency [13] | Potency [14] | Potency [15] | Potency [16] | Potency [17] | Potency [18] | Potency [19]
CN(C)CC=CC(=O)Nc1cc2c(Nc3ccc(F)c(Cl)c3)ncnc2cc1O[C@H]1CCOC1 | 14800 nM (active) | 3720 nM (active) | 16600 nM (active) | 935 nM (active) | 18700 nM (active) | 5260 nM (active) | 2640 nM (active) | 3720 nM (active) | 7430 nM (active) | 8330 nM (active) | 2960 nM (active) | 2090 nM (active) | 5900 nM (active) | 1320 nM (active) | 2640 nM (active) | 16600 nM (active) | 1180 nM (active) | – | –
CC(NCc1ccc2c(c1)nc(NC(=O)c1ccc(-c3cn[nH]c3)s1)n2CC(C)(C)O)C(C)(C)C (configuration not stated) | 372 nM (active) | 83.3 nM (active) | 372 nM (active) | 166 nM (active) | 418 nM (active) | 296 nM (active) | 264 nM (active) | 235 nM (active) | 93.5 nM (active) | 209 nM (active) | 46.9 nM (active) | 83.3 nM (active) | 469 nM (active) | 264 nM (active) | 83.3 nM (active) | 1050 nM (active) | 264 nM (active) | 264 nM (active) | –
COc1cc2ncn(-c3cc(OCc4ccccc4C(F)(F)F)c(C(N)=O)s3)c2cc1OC | 5260 nM (active) | 7430 nM (active) | 2640 nM (active) | 743 nM (active) | – | 935 nM (active) | 235 nM (active) | 469 nM (active) | 18700 nM (active) | 469 nM (active) | 296 nM (active) | 1180 nM (active) | 7430 nM (active) | 13200 nM (active) | 132 nM (active) | 833 nM (active) | – | 16600 nM (active) | 13200 nM (active)
O=c1[nH]nc(Sc2ncc([N+](=O)[O-])s2)n1-c1ccc2c(c1)OCCO2 | 7430 nM (active) | 2350 nM (active) | 2960 nM (active) | 6620 nM (active) | 2960 nM (active) | 7430 nM (active) | 2640 nM (active) | 5900 nM (active) | 2090 nM (active) | 2640 nM (active) | 5900 nM (active) | 1180 nM (active) | 2640 nM (active) | 1320 nM (active) | 6620 nM (active) | 4690 nM (active) | 7430 nM (active) | 2090 nM (active) | –
COc1ccc(CC2SC(=O)NC2=O)cc1C(=O)NCc1ccc(C(F)(F)F)cc1 (configuration not stated) | inactive | inactive | inactive | inactive | – | – | – | – | – | inactive | – | – | inactive | 5900 nM (active) | inactive | inactive | – | inactive | –
CN(c1ncccc1CNc1nc(Nc2ccc3c(c2)CC(=O)N3)ncc1C(F)(F)F)S(C)(=O)=O | 5900 nM (active) | 3720 nM (active) | 8330 nM (active) | 3320 nM (active) | 9350 nM (active) | 2640 nM (active) | 1480 nM (active) | 3320 nM (active) | – | 5900 nM (active) | 3320 nM (active) | 2640 nM (active) | 5900 nM (active) | 3320 nM (active) | 2640 nM (active) | 9350 nM (active) | 8330 nM (active) | 2640 nM (active) | 1870 nM (active)
CC(C)C[C@H](NC(=O)CNC(=O)c1cc(Cl)ccc1Cl)B(O)O | 83.3 nM (active) | 46.9 nM (active) | 148 nM (active) | 46.9 nM (active) | 59 nM (active) | 74.3 nM (active) | 118 nM (active) | 66.2 nM (active) | 46.9 nM (active) | 105 nM (active) | 105 nM (active) | 37.2 nM (active) | 105 nM (active) | – | 118 nM (active) | 132 nM (active) | 74.3 nM (active) | – | 41.8 nM (active)
CC=CC1=C(C(=O)O)N2C(=O)[C@H](NC(=O)[C@H](N)c3ccc(O)cc3)[C@@H]2SC1 | inactive | inactive | inactive | 8330 nM (active) | – | – | 14800 nM (active) | inactive | – | – | – | – | – | – | – | inactive | inactive | inactive | inactive
C[C@H]1C[C@@H]2[C@@H]([C@@H](O)C[C@@]3(C)[C@H]2CC[C@]3(O)C(=O)CO)[C@@]2(C)C=CC(=O)C=C12 | inactive | inactive | inactive | inactive | – | – | inactive | – | inactive | inactive | inactive | – | – | 105 nM (active) | – | inactive | inactive | inactive | 132 nM (active)
COc1cc2c(Oc3ccc(-c4cnc(Nc5ccc(F)cc5)n(C)c4=O)cc3F)ccnc2cc1OCCCN1CCOCC1 | 14800 nM (active) | 935 nM (active) | 18700 nM (active) | 2350 nM (active) | – | – | 2960 nM (active) | 1870 nM (active) | 8330 nM (active) | 5900 nM (active) | 1180 nM (active) | 14800 nM (active) | 14800 nM (active) | – | 1180 nM (active) | 20900 nM (active) | 1870 nM (active) | – | –
Cn1cncc1[C@@](N)(c1ccc(Cl)cc1)c1ccc2c(c1)c(-c1cccc(Cl)c1)cc(=O)n2C | 20900 nM (active) | 6620 nM (active) | 14800 nM (active) | 7430 nM (active) | 469 nM (active) | – | 5900 nM (active) | 9350 nM (active) | – | 16600 nM (active) | 935 nM (active) | 4690 nM (active) | – | 4180 nM (active) | 7430 nM (active) | 14800 nM (active) | 3320 nM (active) | 8330 nM (active) | –
